Sampled rows, rich in hits. Any-hit rate of the full collection: about 2.3%.
M1 PAM: positive allosteric modulators of human M1 muscarinic receptor; P11229; CHO-K1 hM1, Fluo-8 calcium fluorescence, ACh EC20; 0% = ACh EC20, 100% = maximal ACh; activation, % at 3 µM; hit rate 0.088% among 360,000; AID 588819; in the data active = activation above about 19%, passing the limit was not always enough
Target sequence (P11229 whole entry, looked up): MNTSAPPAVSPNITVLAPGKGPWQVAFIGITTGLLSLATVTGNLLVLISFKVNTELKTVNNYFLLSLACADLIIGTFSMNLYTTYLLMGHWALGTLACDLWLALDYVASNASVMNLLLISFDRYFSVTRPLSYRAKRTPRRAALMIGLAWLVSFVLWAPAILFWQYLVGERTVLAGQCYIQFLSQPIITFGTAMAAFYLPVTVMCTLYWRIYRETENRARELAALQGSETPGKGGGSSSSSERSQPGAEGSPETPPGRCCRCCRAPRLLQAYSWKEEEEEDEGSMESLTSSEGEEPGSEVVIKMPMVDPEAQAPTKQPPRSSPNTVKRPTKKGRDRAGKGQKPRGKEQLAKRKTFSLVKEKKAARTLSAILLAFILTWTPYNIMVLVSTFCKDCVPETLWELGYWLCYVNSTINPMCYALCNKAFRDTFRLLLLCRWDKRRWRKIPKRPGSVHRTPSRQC
M1 PAM parental: counter-screen for M1 PAMs: effect in parental CHO-K1 cells; ATP EC20, Fluo-8 calcium fluorescence; 0% at ATP EC20, 100% at ATP max; activation, % at 3 µM; hit rate 0.02% among 360,000;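 active = activation above the run cutoff, the mean activation of all test compounds plus 3 SD, cut at about 40% in these data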;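 note: peak over basal fluorescence ratio in a 140 s read after ATP addition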
M1 antag: blocks human M1 muscarinic receptor. P11229. CHO-K1 hM1, Fluo-8 calcium fluorescence, ACh EC80 antagonist. inhibition, % at 3 µM. hit rate 1.3% among 360,000. AID 588852;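 active = percent inhibition above its own plate's cutoff, namely the mean of that plate's compound wells plus 3 SD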;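 note: peak over basal fluorescence ratio during 140 s after agonist addition; 0% = ACh EC80 plus DMSO and 100% = DMSO alone without agonist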
M1 ag parental: counter-screen for M1 agonists: effect in parental CHO-K1 cells. Fluo-8 calcium fluorescence; scaled to maximal ATP response, vehicle zero. hit rate 0.48% among 360,000. activation, % at 3 µM; in the data active = activation above about 15%;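 note: untransfected CHO-K1 host cells lacking M1 receptor as counterscreen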
CHO-K1 Ca antag: nonselective inhibitor or artifact in parental CHO-K1 cells; ATP-induced calcium, Fluo-8 fluorescence; hit rate 0.6% among 360,000; inhibition, % at 3 µM;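 active = inhibition above a per-plate cutoff, the plate's mean sample inhibition plus 3 SD, cut at about 24% in these data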;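 note: 0% = DMSO plus EC80 ATP and 100% = DMSO alone without ATP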
CHRM1 agonist: agonists of human M1 muscarinic receptor. CHO-K1 hM1, Fluo-8 calcium fluorescence, agonist mode; 0% DMSO, 100% acetylcholine EC100. hit rate 0.33% among 360,000. AID 588814. activation, % at 3 µM. P11229;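 active = activation above the run's mean compound activation plus 3 SD, cut at about 16% in these data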;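 note: peak over basal fluorescence ratio within a 140 s kinetic read after compound addition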
Numbers without * were called inactive; · = no result shown; ! = a repeat was not active.

SMILES	M1 PAM	M1 PAM parental	M1 antag	M1 ag parental	CHO-K1 Ca antag	CHRM1 agonist
O=C1Nc2ccccc2N(C(=O)c2ccc(-c3ccccc3)cc2)C1c1nc2ccccc2[nH]1 (stereo unspecified)	·	0	·	0	-9	·
O=c1c(C(c2ccc(O)cc2)c2c(O)nc3n(c2=O)CCS3)c(O)nc2n1CCS2	15	-8	-9	0	24*	1
O=C(CCC(=O)N1CCN(C2CCCCC2)CC1)Nc1nnc(C(F)(F)F)s1	6	5	4	1	-3	4
Cc1ccc(C(=O)CSC2=C(C#N)C(c3ccco3)CC(=O)N2)c(C)c1 (stereo unspecified)	-9	16	12	16*	1	37*
CCN(CC)CC#CCC(O)(c1ccccc1)C1CCCC1 (stereo unspecified)	-35	10	102*	1	-11	-13
CC(C)[C@@H](C(=O)NCC1CCC(C(=O)O)CC1)n1nnc2ccccc2c1=O (stereo partly specified)	2	0	-1	0	-1	-3
CC1(C)CC(=O)C(C=NCCN2CCOCC2)=C(O)C1	4	19	-27	0	-15	-2
COc1cc(-c2cc3nc(NCCOc4ccccc4)ccn3n2)cc(OC)c1OC	-10	18	10	5	-14	-3
C#Cc1cccc(NC(=O)c2ccc3c(c2)C(=O)N(Cc2cccnc2)C3=O)c1	-11	-9	34*	15	6	2
CCOC(=O)[C@]12CCC=C1N(Cc1ccco1)C(=O)[C@H](CC(=O)NCCCOC)C2	·	10	·	1	-6	·
CC(C)Oc1ccc(CN2CCC2(C)C(=O)Nc2cccc3cccnc23)cc1 (stereo unspecified)	-10	-14	17	0	7	0
CC1=NN2C(=N)/C(=C\c3cc(C)n(-c4ccccc4)c3C)C(=O)N=C2S1	0	-9	0	0	9	-4
CCN(CC1CCCO1)C(=O)CCc1nnc(CCc2ccccc2)o1 (stereo unspecified)	5	4	-6	1	6	-2
O=C(CC1CC1)Nc1ccc2c(c1)[C@H]1C[C@H](CC(=O)N3CCc4ccccc4C3)O[C@@H](CO)[C@H]1O2	5	8	2	0	0	-7
NC(CC(=O)NC(c1ccccc1)(c1ccccc1)c1ccccc1)C(=O)O (stereo unspecified)	9	7	-7	0	3	-6
O=C1NC[C@H](CCCCN2C[C@H](Cc3ccc(O)cc3)N(CCc3ccccc3)C(=O)C2=O)N(CCC2CCCCC2)C1=O	·	-13	·	0	-9	·
Cc1ccc([C@H]2C[C@@H](O)[C@H](n3cc(C4CC4)nn3)CN2C(=O)c2cccs2)cc1	7	25	-8	1	-10	-2
CCCCCCCCN1C(=O)[C@H](CC(=O)N2CCN(C(=O)c3ccco3)CC2)C[C@@]2(C(=O)OC)CCCCC=C12	·	-1	·	1	-16	·
COc1ccc(C(=O)CCc2ccccc2)c(O)c1	-11	-27	20	2	29*	-3
CC(=O)Nc1ccc(S(=O)(=O)Nc2ccccc2N2CCOCC2)cc1Cl	2	-11	0	2	1	-1
C=CCc1cccc2cc(C(=O)NCc3cccnc3)c(=O)oc12	-33	-2	36*	0	-9	-15
COc1ccc2nc(C)cc(SCC(=O)O)c2c1	8	18	-27	0	24*!	0
O=C(Cn1nnc2ccccc2c1=O)NCC1CCC(C(=O)O)CC1 (stereo unspecified)	12	11	-11	18*	3	8
COc1ccc(CN2CCC[C@]3(N[C@H](c4ccc(C(F)(F)F)cc4)[C@@H]4C(=O)N(C)C(=O)[C@@H]43)C2=O)cc1	-4	-15	1	0	17	-5
CC(C)OCCCn1c(SCC(=O)N2CCCC2=O)nc2ccccc2c1=O	-1	-16	9	15*	8	-2
Cc1cc(NC(=O)CCC(=O)N(CC(=O)NC2CCCC2)Cc2ccccc2Cl)no1	3	-2	-3	-1	48*	-3

Screening data (PubChem BioAssay)
